Our source for the inhibition values is PubChem BioAssay AID2599 (Sanford-Burnham Center for Chemical Genomics, 2010).

By inhibition is commonly meant the change of the read-out against control, counted positive when it falls.

The structures appear in SMILES notation. The campaign covered roughly 330,000 compounds. About 5,800 (1.8%) were called active.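 Rule for the calls: active = inhibition above about 50% at the single tested dose (limit read from the data); inactive = the rest.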 The full list was thinned out, with actives kept by preference.

Chain of Sentrin-specific protease 6 (Homo sapiens) (Q9GZR1 628-1112 limits assumed): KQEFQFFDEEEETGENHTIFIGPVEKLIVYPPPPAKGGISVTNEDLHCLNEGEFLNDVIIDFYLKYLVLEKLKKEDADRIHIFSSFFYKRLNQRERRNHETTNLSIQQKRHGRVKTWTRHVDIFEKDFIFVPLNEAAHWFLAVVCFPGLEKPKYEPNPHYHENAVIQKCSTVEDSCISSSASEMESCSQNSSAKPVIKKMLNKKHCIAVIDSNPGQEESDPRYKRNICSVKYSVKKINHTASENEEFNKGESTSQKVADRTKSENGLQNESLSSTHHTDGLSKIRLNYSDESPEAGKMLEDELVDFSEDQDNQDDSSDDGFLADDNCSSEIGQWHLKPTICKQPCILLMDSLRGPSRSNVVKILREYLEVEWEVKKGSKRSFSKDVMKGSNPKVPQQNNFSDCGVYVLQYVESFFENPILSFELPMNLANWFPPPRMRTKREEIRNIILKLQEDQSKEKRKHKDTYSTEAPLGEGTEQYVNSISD

The experiment addresses Sentrin-specific protease 6 (Homo sapiens) (UniProt Q9GZR1). Nature of the experiment: SENP6 protease inhibitors, primary screen, biochemical, luminescence, uHTS (AID 2599).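 Note: plate controls were DMSO wells with enzyme for no effect and DMSO wells lacking enzyme for full effect.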 To be noted: Recombinant SENP6 catalytic domain, aminoluciferin luminescence; at 10 µM; stronger effect = higher value.
`NC(=O)c1ccc(Nc2ccc3nonc3c2[N+](=O)[O-])cc1`: the inhibition was 6.58% (inactive).
With `O=C(NC1CCCCC1)c1ccc(-c2ccc(Cl)cc2)o1`, the inhibition was -2.51% (inactive).
For `COc1ccc(NC(=O)C2COc3ccccc3O2)cc1` (stereo not drawn), the inhibition is 2.57% (inactive).
For the compound `CCCOc1ccc(C(=O)NCCc2ccccc2)cc1`, the inhibition was 76.4% (active).
`CCCN(CCc1ccccc1)C1CCc2c(O)cccc2C1` (stereo not drawn): the inhibition was -8.37% (inactive).
Take `Cc1ccc(S(=O)(=O)N2CCN(C(=O)CN3C(=O)NC(C)(c4ccc(Cl)cc4)C3=O)CC2)c(C)c1` (stereo not drawn): the inhibition was -2.29% (inactive).
With `Cc1cccc(N=Nc2c(C)[nH]n(-c3ccccc3)c2=O)c1`, the inhibition is -17.2% (inactive).
Consider `CCCn1nc(C(=O)OCc2nc(N)nc(Nc3ccccc3C)n2)c2ccccc2c1=O`, for which the inhibition was -0.795% (inactive).
`Cc1ccc2c(c1)N(C(=O)CCC(=O)N1CCc3ccccc3C1)CCO2`: the inhibition was 10.2% (inactive).
Then `CCOc1ccc(NC(=O)CCC(=O)NNC(=O)NC2CCCCC2)cc1`, with -9.85% (inactive); and `CSCC[C@H](NC(=O)N1CCn2c1nc1ccccc12)C(=O)NC1CCCCC1`, with -2.54% (inactive).
For `O=C(Nc1cccc(O)c1)c1ccc(C(=O)c2ccccc2)o1` the value was 2.68% (inactive); for `Fc1cccc(Cl)c1COc1ccc(-c2nnco2)cc1`, -29.1% (inactive).
On to `CN(C(=O)c1c(Cl)cnn1C)C12CC3CC(CC(C3)C1)C2`, for which the inhibition was 5.39% (inactive).
Turning to `O=C(/C=C/c1ccc2c(c1)OCO2)NCc1ccc(F)cc1`, the inhibition was 1.24% (inactive).
On to `CC(C)(C)Oc1ccccc1Nc1nc(NCCO)nc(N2CCCC2)n1`, for which the inhibition was -11% (inactive).
In the case of `CCCCNC(=O)c1cn(CC)c2cc(N3CCN(C(=O)c4ccco4)CC3)c(F)cc2c1=O`, the inhibition is 12.7% (inactive).
With `O=C(O)c1ccccc1-c1ccccc1C(=O)Nc1cccc2ccccc12`, the inhibition was -15.6% (inactive).
Take `COc1cc(/C=N/NC(=O)c2ccc(N3CCCC3=O)cc2)ccc1O`: the inhibition was -7.53% (inactive).
In the case of `O=C(O)c1ccc(N=NN2CCOCC2)cc1`, the inhibition was 17.8% (inactive).
For the compound `COc1ccc(-c2csc(NC(=O)COC(=O)Cc3ccc(Cl)cc3Cl)n2)cc1`, the inhibition is 20.8% (inactive).
Take `COc1cc(C(=O)NCc2ccc3c(c2)cc(C)n3C)cc(OC)c1OC`: the inhibition is 1.27% (inactive).
Consider `Cc1c(C(=O)Nc2ccccc2)sc2nc3n(c(=O)c12)CCCCC3`, for which the inhibition was -15.7% (inactive).
For `Cc1cccc(OCC(=O)Nc2ccccc2F)c1`, the inhibition was 56.4% (active).
For `Nc1ccc(S(=O)(=O)Nc2nccc(/C=C/c3ccc(Br)s3)n2)cc1` the value was 4.55% (inactive); for `Cc1cccc(NC(=O)CSCC(=O)Nc2nnc(C3CC3)s2)c1`, -3.73% (inactive); for `OCCC#Cc1ccc(CN2CCN(Cc3ccsc3)C(CCO)C2)cc1` (stereo not drawn), -21.1% (inactive).
Turning to `O=C(N/N=C/c1ccsc1)c1cc(O)cc(O)c1`, the inhibition is 3.66% (inactive).
For `CC(C)c1ccc(C(=O)OC2CCOC2=O)cc1` (stereo not drawn) the value was -5.48% (inactive); for `O=C(Nc1ccn(Cc2ccccc2F)n1)c1ccc(COc2ccc(Cl)cc2Cl)o1`, 25.5% (inactive).
Regarding `COc1ccc(C(=O)NC(=S)Nc2ccc(Cl)cn2)cc1OC`, the inhibition was -0.015% (inactive).
`COc1ccc(C2=Nc3cc(C)ccc3OC2)cc1`: the inhibition was 81.7% (active).
On to `C[C@H](NC(=O)C1CC(=O)N(c2ccc3c(c2)OCCO3)C1)C(=O)N1CCC(C(=O)O)CC1` (stereo partly drawn), for which the inhibition is -10.8% (inactive).
For `CCCn1nnnc1NCc1ccc(OC)cc1`, the inhibition was -1.58% (inactive).
For `COc1ccc(C(C)=O)cc1COC(=O)Cn1cnc2ccccc2c1=O` the value was -0.874% (inactive).
Regarding `C/C(=N\NC(=O)c1ccoc1C)c1ccccc1O`, the inhibition was 56.4% (active).
For the compound `CCOC(=O)Cc1csc(SCC(=O)NC(C)C23CC4CC(CC(C4)C2)C3)n1` (stereo not drawn), the inhibition is -13.9% (inactive).
Take `CCCN1CC=C2C(C#N)=C(N)C(C#N)(C#N)C(c3cc(OC)ccc3OC)C2C1` (stereo not drawn): the inhibition is 0.193% (inactive).
Consider `CCn1c(CN2C(=O)CSc3ccccc32)n[nH]c1=S`, for which the inhibition is 5.59% (inactive).
For the compound `CCOc1ccc(NC(=O)COc2ccc(S(=O)(=O)N3CCCC3)cc2)cc1`, the inhibition was -19.8% (inactive).
Then `O=C(COC(=O)CNC(=O)C1CCCCC1)NCc1ccccc1`, with 4.4% (inactive); and `Cc1ccc(O)c(CNc2nc3ccccc3n2C)c1`, with 51.5% (active).
For `CCCCc1cc(=O)oc2cc(C)cc(OCc3nn[nH]n3)c12` the value was -1.99% (inactive); for `S=c1[nH]nc(-c2cc(-c3ccsc3)n[nH]2)n1-c1ccccc1`, -13.8% (inactive).
Take `O=C(CCC(=O)c1cccs1)Nc1nc2ccccc2s1`: the inhibition is -6.28% (inactive).
Consider `CC(C)n1c(COc2ccccc2)nc2ccccc21`, for which the inhibition is -4.84% (inactive).
Regarding `CCN1CC=C2C(C#N)=C(N)C(C#N)(C#N)[C@H](c3ccoc3)[C@H]2C1`, the inhibition is 72.9% (active).
`CCOC(=O)CSc1nnc(-c2ccc([N+](=O)[O-])cc2)o1`: the inhibition is 2.93% (inactive).
`Cc1ccc(O)c(CNc2nc3ccccc3[nH]2)c1`: the inhibition was -16.5% (inactive).
Consider `COc1ccccc1NC(=O)CCSc1nnc(-c2ccc(O)cc2)o1`, for which the inhibition is -8.69% (inactive).
Consider `CCc1ccc(C(=O)COC(=O)c2ccco2)cc1`, for which the inhibition was 66.8% (active).
In the case of `Cn1c2ccccc2c2cc(/C=C(\NC(=O)c3ccccc3)C(=O)NCC(=O)O)ccc21`, the inhibition was -6.28% (inactive).
On to `COc1cc(/C=N/NC(=O)CCc2n[nH]c(=O)[nH]c2=O)ccc1O`, for which the inhibition is -10.3% (inactive).
For `Cc1ccc(/C=N/NC(=S)NC2CCCCC2)o1`, the inhibition was -24.3% (inactive).
In the case of `CC1(C)CC(=O)C=C(NCc2ccncc2)C1`, the inhibition is 11.9% (inactive).
As for `Cc1c(C(C)CCCO)oc(=O)c2c1Oc1c(C)c(C(C)C[C@@H](C)O)oc(=O)c1C2` (stereo partly drawn), the inhibition was 13.7% (inactive).
`Oc1ccc(CNc2ccccc2O)cc1`: the inhibition is 17.3% (inactive).
For the compound `O=C(CC(O)(C(F)(F)F)C(F)(F)F)Nc1ccc(Cl)c(Cl)c1`, the inhibition was 1.52% (inactive).
For the compound `COc1ccc(S(=O)(=O)N2CCOC23CCN(S(=O)(=O)c2ccc([N+](=O)[O-])cc2)CC3)cc1`, the inhibition was -0.227% (inactive).
Regarding `COc1ccc(CCNC(=O)CS(=O)(=O)Cc2nc(-c3ccc(C)cc3)oc2C)cc1OC`, the inhibition is 8.83% (inactive).
In the case of `CNC(=O)c1sc(NCc2ccccc2OC)nc1C`, the inhibition was 8.32% (inactive).
Then `COc1ccc(OC)c(S(=O)(=O)N2CCCC(C(=O)NCCc3ccccc3)C2)c1` (stereo not drawn), with -9.45% (inactive).
`O=C(O)/C=C/C(=O)NNc1ccc([N+](=O)[O-])cc1`: the inhibition is 82.9% (active).
On to `O=C(c1cccc(F)c1)N1CCN(c2ccc([N+](=O)[O-])c3cccnc23)CC1`, for which the inhibition is 13.7% (inactive).
For `COc1cccc(NC(=O)Cn2cnc3sc(C)c(S(=O)(=O)N4CCN(C)CC4)c3c2=O)c1`, the inhibition is 10.7% (inactive).
Then `O=C(Nc1ccc(N2CCN(C(=O)c3ccccc3)CC2)c(Cl)c1)c1cccnc1`, with 14.4% (inactive).
For `CN(c1ccc2nc3ccccc3c(=O)n2n1)C1CCCCC1` the value was 93.7% (active).
With `O=C(COc1ccc([N+](=O)[O-])cc1Cl)Nc1ccc2[nH]c(=O)[nH]c2c1`, the inhibition is -8.3% (inactive).
As to `CCOc1ccccc1C(=O)NC1CC2CCCC(C1)N2Cc1ccccc1` (stereo not drawn), the inhibition was 7.09% (inactive).
Then `Fc1ccc(COc2ccc(-c3nnco3)cc2)cc1`, with 61.6% (active); and `COc1ccc(N(Cc2ccccc2)S(=O)(=O)c2cccc(C(=O)O)c2)cc1`, with -6.92% (inactive).
As for `CC(=O)Nc1ccc(/C=C/C(=O)c2ccccc2)cc1`, the inhibition is -17% (inactive).
In the case of `Cc1ccc(N/C=C/C(=O)c2ccccc2)cc1C`, the inhibition is 95.8% (active).
Turning to `CS(=O)(=O)c1ccc2nc(NC(=O)c3ccc(Cl)nc3)sc2c1`, the inhibition is 0.381% (inactive).
As for `CNc1nc(Nc2ccc(C)c(Cl)c2)nc(N)c1[N+](=O)[O-]`, the inhibition is 99.7% (active).
Then `COc1ccc(Br)cc1C(=O)NC(=S)Nc1cc(-c2nc3ccccc3[nH]2)ccc1C`, with 6.04% (inactive).
For `C#CCOCCOCCOCCNc1nc(N2CCN(C(=O)C([C@@H](C)CC)n3cc(C(N)COC(=O)C(F)(F)F)nn3)CC2)nc(N2CCN(C(=O)[C@H](CCCCN)n3cc(C(N)CC(C)C)nn3)CC2)n1` (stereo partly drawn), the inhibition is -9.82% (inactive).
For the compound `O=C(N/N=C/c1cccnc1)c1cc2ccccc2cc1O`, the inhibition is 54.6% (active).
In the case of `CCc1ccc(NC(=O)C(=O)NNC(=O)c2cccs2)cc1`, the inhibition was 85.8% (active).
In the case of `Cc1ccc(OC(=O)c2cc3ccccc3o2)cc1`, the inhibition is 72.6% (active).
For the compound `Cc1c(Cl)cccc1NC(=O)CC1SC(=NCC2CCCO2)NC1=O` (stereo not drawn), the inhibition is -0.542% (inactive).
Turning to `CC[N+](C)(CC)CCC[n+]1c(-c2ccccc2)c2cc(N)ccc2c2ccc(N)cc21`, the inhibition is 89.2% (active).
`COc1ccccc1CCNC(=O)CSc1nnc2ccc(-c3cccnc3)nn12`: the inhibition was 17% (inactive).
For the compound `Cc1ccc(NC(=O)c2ccn(C(=O)Nc3ccccc3)n2)c(C)c1`, the inhibition is 8.66% (inactive).
Then `CCn1nccc1C(=O)Nc1ccc(S(=O)(=O)NC23CC4CC(CC(C4)C2)C3)cc1`, with 1.42% (inactive); and `CC(C)CCNC(=O)c1ccc2c(Cl)c3c(nc2c1)CCC3`, with 76.2% (active).
In the case of `Cc1cccc(Nc2nc(-c3ccccc3)cs2)n1`, the inhibition is 93.1% (active).
For the compound `CCc1ccc(C(=O)OCC(=O)NCC(F)(F)F)cc1`, the inhibition was -1.8% (inactive).
With `O=C(O)C1OC(C(=O)O)C2C1C(F)(F)C2(F)F` (stereo not drawn), the inhibition is -10.3% (inactive).
As for `COc1cc(OC)c(NC(=O)C2CCCN2C(=O)OCc2ccccc2)cc1Cl` (stereo not drawn), the inhibition is -8.31% (inactive).
For the compound `Cn1ncc(Br)c1C(=O)NCc1cccs1`, the inhibition is -1.6% (inactive).
Regarding `Cc1ccc(NC(=O)CCOc2ccccc2)cc1S(=O)(=O)Nc1ccccc1Cl`, the inhibition is 1.1% (inactive).
As to `FC(F)(F)c1ccnc(Oc2ccc(C3=NCCS3)cc2)c1`, the inhibition was 74.8% (active).
Then `CCn1cc(C(=O)OCC(=O)Nc2cccc(C)c2)c(=O)c2ccc(C)nc21`, with -16.3% (inactive); and `CCc1nn(CCCN2CCN(c3cccc(Cl)c3)CC2)c(=O)n1CCOc1ccccc1`, with -12% (inactive).
Consider `COc1ccc(OC)c2sc(NC(=O)C3COc4ccccc4O3)nc12` (stereo not drawn), for which the inhibition was -3.77% (inactive).
In the case of `Cc1nc2ccccc2c(-c2ccccc2)c1C(=O)c1ccccc1`, the inhibition was -18.6% (inactive).
`COc1ccc(C(=O)COC(=O)c2ccc([N+](=O)[O-])s2)cc1OC`: the inhibition is 38.4% (inactive).
